Hit rate of the full screen: of about 5,500 compounds, about 2,000 (36%) were called active. Not shown: some 18% with an inconclusive outcome. Rule as the data show it: active = normalized growth mostly below about 0.91 (no sharp cut-off); inconclusive = no clear call, values can overlap the other calls; inactive = mostly above about 0.92. Some of the results follow.
Experiment: chemical genetic growth profiling, strain panel (AID 1159580);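 also: tested at 20 µM; growth read once vehicle control cultures reached saturation at 30 °C; 1 = growth at the plate median or of vehicle wells; lower values mean less growth of the strain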
Conditions: growth OD

Measured: normalized growth

COc1ccc(C(=O)CN2CCN(c3cc(C)nc4ccccc34)CC2)cc1
inactive: S. cerevisiae deletion strains, locus YAL013W, strain DEP1, hits give low values 1.01 | S. cerevisiae deletion strains, locus YBR229C, strain ROT2, hits give low values 1.01 | S. cerevisiae deletion strains, locus YCL061C, strain MRC1, hits give low values 1 | S. cerevisiae deletion strains, locus YDL101C, strain DUN1, hits give low values 0.968 | S. cerevisiae deletion strains, locus YDL134C, strain PPH21, hits give low values 0.994 | S. cerevisiae deletion strains, locus YDR150W, strain NUM1, hits give low values 0.982 | S. cerevisiae deletion strains, locus YEL061C, strain CIN8, hits give low values 0.979 | S. cerevisiae deletion strains, locus YGR078C, strain PAC10, hits give low values 1 | S. cerevisiae deletion strains, locus YHR030C, strain SLT2, hits give low values 0.905 | S. cerevisiae deletion strains, locus YHR087W, strain rtc3, hits give low values 0.994 | S. cerevisiae deletion strains, locus YJL187C, strain SWE1, hits give low values 1 | S. cerevisiae deletion strains, locus YJR043C, strain POL32, hits give low values 1 | S. cerevisiae deletion strains, locus YJR075W, strain HOC1, hits give low values 1.01 | S. cerevisiae deletion strains, locus YLR039C, strain RIC1, hits give low values 0.956 | S. cerevisiae deletion strains, locus YLR058C, strain SHM2 (second series), hits give low values 1.01 | S. cerevisiae deletion strains, locus YLR085C, strain ARP6, hits give low values 0.987 | S. cerevisiae deletion strains, locus YLR262C, strain YPT6, hits give low values 0.942 | S. cerevisiae deletion strains, locus YML094W, strain GIM5, hits give low values 0.957 | S. cerevisiae deletion strains, locus YMR219W, strain ESC1, hits give low values 0.997 | S. cerevisiae deletion strains, locus YMR263W, strain SAP30, hits give low values 1.04 | S. cerevisiae deletion strains, locus YMR307W, strain GAS1, hits give low values 1.09 | S. cerevisiae deletion strains, locus YNL153C, strain GIM3, hits give low values 1.01 | S. cerevisiae deletion strains, locus YNL298W, strain CLA4 (second series), hits give low values 0.975 | S. cerevisiae deletion strains, locus YNL322C, strain KRE1, hits give low values 0.998 | S. cerevisiae deletion strains, locus YNR030W, strain Alg12, hits give low values 0.994 | S. cerevisiae deletion strains, locus YOL006C, strain TOP1, hits give low values 0.995 | S. cerevisiae deletion strains, locus YPL055C, strain LGE1, hits give low values 1.01 | S. cerevisiae deletion strains, locus YPL241C, strain CIN2, hits give low values 1.05 | S. cerevisiae deletion strains, locus YPR135W, strain CTF4, hits give low values 0.944 | S. cerevisiae strains, strain wild type, hits give low values 1

Source: PubChem BioAssay AID1159580 (chemical genetic matrix, 2015)
